# A number with no mark means an inactive call. Results filed as inconclusive are left out. Where a call stands in place of a potency, no number is given. Calls of active or inactive are those of the source. Calls follow the shape of the dose curve; as a rule, active = well fitted curve in the direction sought with a large enough effect in the repeat runs; inconclusive = weak or mixed curves; inactive = no such curve, though single readings can be large; an effect the other way counts as inactive or inconclusive.
# Assays:
# [1] = Human pregnane X receptor (PXR) small molecule agonists, qHTS cell viability counter screen (AID 1346977); also: nearly all actives have a fitted effect of over 50% in size
# Method in brief: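 Fluorescence read-out (CellTiter-Fluor) of viability in PXR-Luc HepG2 cells, multiplexed with the luciferase agonist read. Compounds in DMSO added after 5hr plating; 24hr total exposure at 37C, 5% CO2.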
# [2] = Caspase-3/7 induction in HepG2 cells by small molecules, qHTS assay (AID 1346978); also: nearly all actives have a fitted effect of over 15% in size
# Method in brief: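 Wild-type HepG2 cells (2,000/well) were settled 5 h at 37 C, 5% CO2, then exposed to compounds in DMSO for 17 h. Caspase-3/7 activity was read by luminescence 30 min after adding Caspase-Glo 3/7 reagent at room temperature.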
# [3] = Caspase-3/7 induction in CHO-K1 cells by small molecules, qHTS cell viability counter screen (AID 1346979); also: nearly all actives have a fitted effect of over 35% in size
# Method in brief: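 CHO-K1 wt, 1,500 cells/well; 5hr pre-incubation 37C/5% CO2; compound pin transfer (DMSO); 16hr exposure; CellTiter-Fluor added, 1hr, fluorescence read.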
# [4] = Caspase-3/7 induction in HepG2 cells by small molecules, qHTS cell viability counter screen (AID 1346981); also: series mostly up to about 92 µM; nearly all actives have a fitted effect of over 30% in size
# Method in brief: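 Steps: seed 2,000 HepG2 cells per well; incubate 5 hr at 37 C; pin-add compounds in DMSO; incubate 16 hr; add CellTiter-Fluor; after 1 hr at 37 C and 5% CO2, read fluorescence.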
# [5] = molecular target: Nuclear receptor subfamily 1 group I member 2 (Homo sapiens) (UniProt O75469); assay: Human pregnane X receptor (PXR) small molecule agonists, qHTS assay (AID 1346982); also: nearly all actives have a fitted effect of over 35% in size; also: potency is read from the fitted curve at half-maximal effect
# Method in brief: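 Agonist mode qHTS: PXR-Luc HepG2 cells plated 5 hr before DMSO-dissolved compounds were pinned in, cultured 24 hr at 37 C, 5% CO2; ONE-Glo luminescence readout.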
# [6] = molecular target: Cytochrome P450 2D6 (Homo sapiens) (UniProt P10635); assay: Cytochrome P450 Family 2 Subfamily D Member 6 (CYP2D6) small molecule antagonists: luciferase reporter qHTS assay (AID 1671196); also: nearly all actives have a fitted effect of over 50% in size; also: potency is read from the fitted curve at half-maximal effect; as to activity change, negative = inhibition: series mostly up to about 120 µM
# Method in brief: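 P450-Glo format: CYP2D6 converts a proluciferin substrate to luciferin in an NADPH-driven reaction lasting 1 h at room temperature. Light output, proportional to CYP2D6 activity, reflects interference by test chemicals.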
# [7] = molecular target: Cytochrome P450 2C19 (Homo sapiens) (UniProt P33261); assay: Cytochrome P450 Family 2 Subfamily C Member 19 (CYP2C19) small molecule antagonists: luciferase reporter qHTS assay (AID 1671197); also: nearly all actives have a fitted effect of over 65% in size; also: potency is read from the fitted curve at half-maximal effect; as to activity change, negative = inhibition: series mostly up to about 120 µM
# Method in brief: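 Light output is proportional to CYP2C19 activity: proluciferin substrate is converted to luciferin, then detected by a luciferin detection reagent that also stops the 1 h, 37C NADPH-driven reaction. Ketoconazole serves as positive control.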
# [8] = molecular target: Cytochrome P450 2C9 (Homo sapiens) (UniProt P11712); assay: Cytochrome P450 Family 2 Subfamily C Member 9 (CYP2C9) small molecule antagonists: luciferase reporter qHTS assay (AID 1671198); also: nearly all actives have a fitted effect of over 50% in size; also: potency is read from the fitted curve at half-maximal effect; as to activity change, negative = inhibition: series mostly up to about 120 µM
# Method in brief: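 CYP2C9 activity was measured with a P450-Glo proluciferin substrate. Enzyme–substrate mix was held with compound for 10 min at room temperature, then NADPH regeneration solution was added for 1 h at 37C. Luciferin product was read as luminescence.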
# [9] = molecular target: Cytochrome P450 1A2 (Homo sapiens) (UniProt P05177); assay: Cytochrome P450 Family 1 Subfamily A Member 2 (CYP1A2) small molecule antagonists: luciferase reporter qHTS assay (AID 1671199); also: nearly all actives have a fitted effect of over 50% in size; also: potency is read from the fitted curve at half-maximal effect; as to activity change, negative = inhibition: series mostly up to about 120 µM
# Method in brief: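 Inhibition of CYP1A2 conversion of proluciferin to luciferin, detected by luminescence. Reaction run 1 h at room temperature with NADPH regeneration after brief compound preincubation.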
# [10] = molecular target: Cytochrome P450 3A4 (Homo sapiens) (UniProt P08684); assay: Cytochrome P450 Family 3 Subfamily A Member 4 (CYP3A4) small molecule antagonists: luciferase reporter qHTS assay (AID 1671201)
# Method in brief: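 Luminescent readout (RLU) proportional to CYP3A4 activity, from luciferin generated off a proluciferin substrate. Enzyme–substrate mix plus compound 10 min at room temp, NADPH regeneration 1 h, detection reagent 20 min.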
# [11] = Caspase-3/7 induction in CHO-K1 cells by small molecules, qHTS assay (AID 1346980); also: nearly all actives have a fitted effect of over 15% in size
# Method in brief: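 Wild-type cells were seeded at 1,500 per well and settled 5 hr at 37 C, 5% CO2, then exposed to DMSO-dissolved compounds for 17 hr. Caspase-Glo 3/7 reagent was added, and luminescence was read after 30min at room temperature.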
# [12] = molecular target: Voltage-gated inwardly rectifying potassium channel KCNH2 (Homo sapiens) (UniProt Q12809); assay: Human Ether-a-go-go-Related Gene (hERG) channel small molecule antagonists: fluorescence cell-based qHTS assay (AID 1671200)
# Method in brief: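 Read-out: thallium influx as a surrogate for potassium, tracked as fluorescence (480 nm ex/540 nm em) every second for 2 min after Stimulus Buffer addition in dye-loaded hERG-U2OS cells.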
# [13] = molecular target: Nuclear receptor subfamily 1 group I member 2 (Rattus norvegicus) (UniProt Q9R1A7); assay: Rat pregnane X receptor (rPXR) activation by small molecules, qHTS assay (AID 1346983); conditions: rPXR luciferase reporter cells, One-Glo luminescence, 24 h; active compounds read high; also: nearly all actives have a fitted effect of over 20% in size
# Method in brief: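 Cell-based rPXR luciferase reporter assay, 2,000 cells per well, rested 5hr at 37 C before compound addition in DMSO, then 24 hr at 37 C. One-Glo reagent was added and luminescence read after 30 min at room temperature.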
# Voltage-gated inwardly rectifying potassium channel KCNH2 (Homo sapiens), sequence (Q12809 whole entry, looked up): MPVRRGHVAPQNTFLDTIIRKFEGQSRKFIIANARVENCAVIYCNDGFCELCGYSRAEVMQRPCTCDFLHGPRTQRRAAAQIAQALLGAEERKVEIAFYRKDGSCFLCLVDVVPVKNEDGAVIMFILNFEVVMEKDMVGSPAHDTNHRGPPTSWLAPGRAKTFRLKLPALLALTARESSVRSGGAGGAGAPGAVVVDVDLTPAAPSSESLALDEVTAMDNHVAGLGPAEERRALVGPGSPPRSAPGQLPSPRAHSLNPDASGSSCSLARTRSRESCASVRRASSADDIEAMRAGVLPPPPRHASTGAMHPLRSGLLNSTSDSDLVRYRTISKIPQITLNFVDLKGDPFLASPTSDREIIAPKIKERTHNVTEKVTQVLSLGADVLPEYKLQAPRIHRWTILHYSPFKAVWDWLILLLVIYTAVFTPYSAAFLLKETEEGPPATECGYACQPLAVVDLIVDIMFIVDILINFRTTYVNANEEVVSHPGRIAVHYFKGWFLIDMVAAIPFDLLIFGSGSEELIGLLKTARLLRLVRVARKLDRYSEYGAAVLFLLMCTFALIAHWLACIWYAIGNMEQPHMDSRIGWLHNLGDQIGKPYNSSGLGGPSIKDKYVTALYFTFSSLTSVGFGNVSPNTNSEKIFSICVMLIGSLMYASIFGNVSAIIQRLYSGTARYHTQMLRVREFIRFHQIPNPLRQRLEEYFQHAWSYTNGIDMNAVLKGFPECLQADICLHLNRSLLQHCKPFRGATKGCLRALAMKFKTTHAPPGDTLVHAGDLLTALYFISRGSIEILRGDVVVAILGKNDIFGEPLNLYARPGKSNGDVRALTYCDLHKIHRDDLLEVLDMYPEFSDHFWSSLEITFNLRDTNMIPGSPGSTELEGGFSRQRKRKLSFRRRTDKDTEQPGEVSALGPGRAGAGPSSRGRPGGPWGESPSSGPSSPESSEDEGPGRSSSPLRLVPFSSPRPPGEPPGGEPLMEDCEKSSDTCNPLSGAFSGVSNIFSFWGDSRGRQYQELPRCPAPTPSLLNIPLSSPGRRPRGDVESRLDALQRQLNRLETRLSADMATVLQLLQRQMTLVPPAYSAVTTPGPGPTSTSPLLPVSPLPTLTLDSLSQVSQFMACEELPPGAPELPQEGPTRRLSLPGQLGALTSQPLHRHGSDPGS
# Cytochrome P450 1A2 (Homo sapiens), sequence (P05177 whole entry, looked up): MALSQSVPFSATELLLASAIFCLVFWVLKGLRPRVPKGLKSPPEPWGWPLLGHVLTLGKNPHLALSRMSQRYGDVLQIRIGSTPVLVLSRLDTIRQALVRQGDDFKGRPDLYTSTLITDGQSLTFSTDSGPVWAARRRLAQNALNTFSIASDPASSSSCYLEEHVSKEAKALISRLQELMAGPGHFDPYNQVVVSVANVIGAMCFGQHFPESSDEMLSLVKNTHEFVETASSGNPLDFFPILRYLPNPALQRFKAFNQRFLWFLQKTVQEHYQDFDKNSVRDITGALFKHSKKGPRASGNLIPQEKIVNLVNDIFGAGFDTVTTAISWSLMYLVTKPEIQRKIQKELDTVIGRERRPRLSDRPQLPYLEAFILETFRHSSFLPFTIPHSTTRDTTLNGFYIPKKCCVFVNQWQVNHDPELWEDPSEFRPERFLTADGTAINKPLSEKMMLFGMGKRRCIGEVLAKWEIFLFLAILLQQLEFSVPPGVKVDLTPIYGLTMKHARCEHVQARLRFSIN
# Nuclear receptor subfamily 1 group I member 2 (Homo sapiens), sequence (O75469 whole entry, looked up): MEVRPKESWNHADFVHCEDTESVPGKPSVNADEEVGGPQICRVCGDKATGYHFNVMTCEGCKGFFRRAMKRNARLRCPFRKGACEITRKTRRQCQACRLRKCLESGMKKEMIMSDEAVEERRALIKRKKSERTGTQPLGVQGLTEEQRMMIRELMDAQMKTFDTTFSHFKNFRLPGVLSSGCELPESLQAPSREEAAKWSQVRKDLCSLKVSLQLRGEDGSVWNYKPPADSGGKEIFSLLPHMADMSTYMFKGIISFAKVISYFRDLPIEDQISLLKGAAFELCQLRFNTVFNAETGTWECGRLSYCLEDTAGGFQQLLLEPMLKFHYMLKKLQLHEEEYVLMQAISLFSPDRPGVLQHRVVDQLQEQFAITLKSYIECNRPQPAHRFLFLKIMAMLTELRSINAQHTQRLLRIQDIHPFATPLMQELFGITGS
# Cytochrome P450 2C19 (Homo sapiens), sequence (P33261 whole entry, looked up): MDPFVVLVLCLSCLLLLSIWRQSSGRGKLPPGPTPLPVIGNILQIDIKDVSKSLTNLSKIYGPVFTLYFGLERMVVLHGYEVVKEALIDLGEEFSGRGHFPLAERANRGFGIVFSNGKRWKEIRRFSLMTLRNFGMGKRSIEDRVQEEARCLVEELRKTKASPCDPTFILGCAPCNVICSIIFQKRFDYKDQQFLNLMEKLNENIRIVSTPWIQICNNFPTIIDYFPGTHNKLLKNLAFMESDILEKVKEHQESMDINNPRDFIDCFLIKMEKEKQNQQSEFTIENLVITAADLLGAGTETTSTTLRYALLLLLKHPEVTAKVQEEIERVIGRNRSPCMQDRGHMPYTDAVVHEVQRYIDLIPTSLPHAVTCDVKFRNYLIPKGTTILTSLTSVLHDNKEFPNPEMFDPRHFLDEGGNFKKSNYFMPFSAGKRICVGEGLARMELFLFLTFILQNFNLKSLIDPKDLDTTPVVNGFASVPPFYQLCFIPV
# Cytochrome P450 2D6 (Homo sapiens), sequence (P10635 whole entry, looked up): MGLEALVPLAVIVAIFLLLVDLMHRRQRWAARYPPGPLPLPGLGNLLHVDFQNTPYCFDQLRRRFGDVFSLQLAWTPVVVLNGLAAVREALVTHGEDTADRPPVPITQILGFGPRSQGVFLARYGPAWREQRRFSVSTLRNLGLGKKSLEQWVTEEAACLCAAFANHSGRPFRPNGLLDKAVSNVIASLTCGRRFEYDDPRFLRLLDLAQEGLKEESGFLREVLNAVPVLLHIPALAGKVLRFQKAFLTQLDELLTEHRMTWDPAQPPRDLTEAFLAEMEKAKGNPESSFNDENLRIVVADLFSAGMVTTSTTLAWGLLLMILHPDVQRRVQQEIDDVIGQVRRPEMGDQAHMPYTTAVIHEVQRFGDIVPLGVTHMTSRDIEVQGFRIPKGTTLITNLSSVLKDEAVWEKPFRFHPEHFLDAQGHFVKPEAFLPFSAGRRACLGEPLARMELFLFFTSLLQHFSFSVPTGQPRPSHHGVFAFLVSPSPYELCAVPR
# Cytochrome P450 3A4 (Homo sapiens), sequence (P08684 whole entry, looked up): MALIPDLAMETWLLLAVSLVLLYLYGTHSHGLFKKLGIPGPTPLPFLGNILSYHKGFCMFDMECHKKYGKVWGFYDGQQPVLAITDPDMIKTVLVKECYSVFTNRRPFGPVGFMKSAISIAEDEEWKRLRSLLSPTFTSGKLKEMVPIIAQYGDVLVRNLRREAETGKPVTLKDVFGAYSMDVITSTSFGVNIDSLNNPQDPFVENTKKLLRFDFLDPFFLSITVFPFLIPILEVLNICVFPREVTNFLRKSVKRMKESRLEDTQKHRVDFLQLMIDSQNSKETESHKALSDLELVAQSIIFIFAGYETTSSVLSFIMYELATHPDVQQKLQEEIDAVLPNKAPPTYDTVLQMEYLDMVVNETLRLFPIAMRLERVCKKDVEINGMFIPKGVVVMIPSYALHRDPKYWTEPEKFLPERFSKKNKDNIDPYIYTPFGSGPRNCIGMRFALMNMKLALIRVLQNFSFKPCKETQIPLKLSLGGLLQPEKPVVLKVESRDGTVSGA
# Cytochrome P450 2C9 (Homo sapiens), sequence (P11712 whole entry, looked up): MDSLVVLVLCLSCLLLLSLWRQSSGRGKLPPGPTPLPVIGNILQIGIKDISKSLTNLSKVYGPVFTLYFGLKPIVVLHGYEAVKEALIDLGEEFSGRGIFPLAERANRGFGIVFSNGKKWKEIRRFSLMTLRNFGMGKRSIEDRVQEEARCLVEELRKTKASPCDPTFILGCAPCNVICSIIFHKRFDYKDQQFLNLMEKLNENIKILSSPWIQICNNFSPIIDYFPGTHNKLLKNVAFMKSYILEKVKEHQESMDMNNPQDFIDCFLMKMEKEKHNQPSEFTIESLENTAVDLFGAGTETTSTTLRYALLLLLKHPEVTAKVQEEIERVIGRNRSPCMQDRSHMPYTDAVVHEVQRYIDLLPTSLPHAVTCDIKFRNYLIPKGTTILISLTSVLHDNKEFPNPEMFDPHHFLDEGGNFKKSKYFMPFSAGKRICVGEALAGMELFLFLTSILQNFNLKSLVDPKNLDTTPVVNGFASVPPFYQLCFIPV
# Nuclear receptor subfamily 1 group I member 2 (Rattus norvegicus), sequence (Q9R1A7 whole entry, looked up): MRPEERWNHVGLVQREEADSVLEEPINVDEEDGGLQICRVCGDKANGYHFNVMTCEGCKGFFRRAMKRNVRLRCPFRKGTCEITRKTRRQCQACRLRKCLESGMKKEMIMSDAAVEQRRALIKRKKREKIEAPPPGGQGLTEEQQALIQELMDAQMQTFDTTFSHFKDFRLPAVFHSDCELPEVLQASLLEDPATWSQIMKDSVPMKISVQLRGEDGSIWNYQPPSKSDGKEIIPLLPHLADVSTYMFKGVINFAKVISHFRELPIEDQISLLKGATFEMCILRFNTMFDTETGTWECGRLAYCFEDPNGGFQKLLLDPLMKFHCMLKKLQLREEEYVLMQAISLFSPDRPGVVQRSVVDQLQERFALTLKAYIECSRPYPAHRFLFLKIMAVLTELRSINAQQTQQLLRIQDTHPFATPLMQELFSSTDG
smiles,measurement,setting,value
CC(C)(C)NCCNC(C)(C)C,Potency,[1],inactive
same,Potency,[2],inactive
same,Potency,[3],inactive
same,Potency,[4],inactive
same,Potency,[5],inactive
same,Potency,[6],inactive
same,Potency,[7],35.6 µM (active)
same,Potency,[8],inactive
same,Potency,[9],inactive
same,Potency,[10],inactive
C1CN(CCOCCN2CCOCC2)CCO1,Potency,[1],inactive
same,Potency,[2],inactive
same,Potency,[3],inactive
same,outcome,[11],inactive
same,Potency,[4],inactive
same,Potency,[5],inactive
same,Potency,[7],inactive
same,Potency,[8],inactive
same,Potency,[9],inactive
same,Potency,[12],inactive
same,Potency,[10],inactive
CC(=O)CC(C)C,Potency,[1],inactive
same,Potency,[2],inactive
same,Potency,[3],inactive
same,outcome,[11],inactive
same,Potency,[4],inactive
same,Potency,[5],inactive
same,Potency,[6],inactive
same,Potency,[7],inactive
same,Potency,[8],inactive
same,Potency,[12],inactive
same,Potency,[10],inactive
CC/C=C\CCOC(C)=O,Potency,[2],inactive
same,Potency,[3],inactive
same,outcome,[11],inactive
same,Potency,[4],inactive
same,Potency,[5],inactive
same,Potency,[7],inactive
same,Potency,[8],inactive
same,Potency,[9],inactive
same,Potency,[12],inactive
same,Potency,[10],inactive
Nc1ccccc1S(=O)(=O)O,Potency,[1],inactive
same,Potency,[2],inactive
same,Potency,[3],inactive
same,outcome,[11],inactive
same,Potency,[4],inactive
same,Potency,[5],inactive
same,Potency,[6],inactive
same,Potency,[7],inactive
same,Potency,[9],inactive
same,Potency,[10],inactive
O=[N+]([O-])c1ccc(F)cc1F,Potency,[1],inactive
same,Potency,[2],inactive
same,Potency,[3],inactive
same,outcome,[11],inactive
same,Potency,[4],inactive
same,Potency,[5],inactive
same,Potency,[6],inactive
same,Potency,[7],inactive
same,Potency,[8],inactive
same,Potency,[12],inactive
same,Potency,[10],inactive
CCOC(=O)C(=O)OCC,Potency,[1],inactive
same,Potency,[2],inactive
same,Potency,[3],inactive
same,outcome,[11],inactive
same,Potency,[4],inactive
same,Potency,[5],inactive
same,Potency,[6],31.7 µM (active)
same,Potency,[7],inactive
same,Potency,[8],inactive
same,Potency,[12],inactive
same,Potency,[10],inactive
CC/C=C\CC/C=C/C(OCC)OCC,Potency,[1],inactive
same,Potency,[2],inactive
same,Potency,[3],inactive
same,Potency,[4],inactive
same,Potency,[5],24.3 µM (active)
same,Potency,[6],inactive
same,Potency,[7],56.4 µM (active)
same,Potency,[8],35.6 µM (active)
same,Potency,[12],inactive
O=C(O)CN(CCOCCOCCN(CC(=O)O)CC(=O)O)CC(=O)O,caspase activation,[2],-0.864% [at 0.349 µM]
same,"activity change, negative = cytotoxicity",[3],10.9% [at 0.349 µM]
same,"activity change, negative = cytotoxicity",[4],2.16% [at 0.349 µM]
same,activation,[5],-3.68% [at 0.349 µM]
same,"activity change, negative = inhibition",[6],-9.59% [at 0.435 µM]
same,"activity change, negative = inhibition",[7],-11.6% [at 0.435 µM]
same,"activity change, negative = inhibition",[8],4.56% [at 0.435 µM]
same,"activity change, negative = inhibition",[9],-6.73% [at 0.435 µM]
same,"activity change, negative = inhibition",[12],0.825% [at 0.29 µM]
same,"activity change, negative = inhibition",[10],0.649% [at 0.435 µM]
CCCCCCCCCCCCN(CCCCCCCCCCCC)CCCCCCCCCCCC,Potency,[1],inactive
same,Potency,[2],inactive
same,outcome,[11],inactive
same,Potency,[4],inactive
same,Potency,[5],inactive
same,Potency,[7],inactive
same,Potency,[8],inactive
same,Potency,[12],inactive
same,Potency,[10],inactive
CC(C)(CC(=O)O)C(=O)O,Potency,[1],inactive
same,Potency,[2],inactive
same,Potency,[3],inactive
same,outcome,[11],inactive
same,Potency,[4],inactive
same,Potency,[5],inactive
same,Potency,[7],70.3 µM (active)
same,Potency,[8],inactive
same,Potency,[9],12.5 µM (active)
same,Potency,[12],inactive
same,Potency,[10],inactive
NC(=O)c1ccc([N+](=O)[O-])cc1,Potency,[1],inactive
same,Potency,[2],inactive
same,Potency,[3],inactive
same,Potency,[4],inactive
same,Potency,[5],inactive
same,Potency,[7],79.3 µM (active)
same,Potency,[9],39.8 µM (active)
same,Potency,[12],inactive
same,Potency,[10],inactive
COCCc1ccc(OCC(O)CNC(C)C)cc1 (configuration not stated),Potency,[1],inactive
same,Potency,[2],inactive
same,Potency,[3],inactive
same,outcome,[11],inactive
same,Potency,[4],inactive
same,max activation,[13],-0.133%
same,Potency,[12],inactive
Oc1ccc(C2CNCCc3c2cc(O)c(O)c3Cl)cc1 (configuration not stated),Potency,[1],inactive
same,Potency,[2],inactive
same,Potency,[3],inactive
same,outcome,[11],inactive
same,Potency,[4],inactive
same,Potency,[5],inactive
same,Potency,[9],inactive
same,Potency,[12],inactive

# Reference: PubChem BioAssay (Tox21)
